Values joined by “and” are separate entries in the source; they are usually repeats but may differ in a detail not shown here. Equal entries are not always repeated. Results filed as inconclusive are left out. Some structures have more than one record in an assay (separate samples or runs), and their calls can disagree. Active and inactive are the calls of the source. The call rests on the fitted dose curve; in most records, active means well fitted curve in the direction sought with a large enough effect; inconclusive means small, poorly fitted or top-dose-only effect, or another doubt; inactive means no such curve, though single readings can be large; an effect the other way counts as inactive or inconclusive.
Key:
[1] = Viability qHTS for spleen associated tyrosine kinase inhibitor (SYKi) drug resistant MV4-11 cells (AID 1963824); further: nearly all actives have a fitted effect of over 35% in size
Method in brief: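 SYK-inhibitor-resistant MV4-11 AML cells were seeded at 500 per well onto compound and cultured 72 hours (37 °C, 5% CO2). CellTiter-Glo was then added, and after 10 min at room temperature, luminescence gave viability.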

[2] = Cellular viability qHTS for adrenocortical cancer (ACC) cell line NCI-H295R (AID 1963990); further: nearly all actives have a fitted effect of over 60% in size
Method in brief: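 Adrenocortical carcinoma cells, suspended at 300 000 cells/mL in serum-free DMEM plus ITS, rested overnight before pin transfer of compound. After two days' incubation, ATP-dependent luminescence was recorded and curve-fitted.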

[3] = Cellular viability qHTS for adrenocortical cancer (ACC) cell line SW-13 (AID 1963989); settings: SW-13 ACC cells viability, CellTiter-Glo, 48 h; activity (max response): stronger effect = lower value; further: nearly all actives have a fitted effect of over 65% in size;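 on activity (max response): cells grown in serum-free medium with ITS supplement; on the % scale 0 is the no-effect control and ±100 the full control effect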
Method in brief: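 IC50 and maximal-response values come from four-parameter logistic fits of titration data. SW-13 cells in serum-free medium received compounds (up to 46 uM final) for 48 h before CellTiter-Glo luminescence.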
Potency means the concentration at half of the fitted maximal effect.

Structure (SMILES)	Potency [1]	Potency [2]	activity (max response) [3]	Potency [3]
CC1(C)O[C@@H]2C[C@H]3[C@@H]4CCC5=CC(=O)CC[C@]5(C)[C@@]4(F)[C@@H](O)C[C@]3(C)[C@]2(C(=O)CCl)O1	18.8 µM (active)	inactive	–	–
OC(c1ccc(-c2ccc(CN3CCN(Cc4ccncc4)CC3)cc2)c(F)c1)(C(F)(F)F)C(F)(F)F	5.9 µM (active)	inactive	–	–
COc1cc(N)c(Cl)cc1C(=O)NC1CCN(CCCOc2ccc(F)cc2)CC1OC (stereo not drawn)	23.7 µM (active)	inactive	–	–
C=CCSCC1Nc2cc(Cl)c(S(N)(=O)=O)cc2S(=O)(=O)N1 (stereo not drawn)	10.6 µM (active)	inactive	6.34% (inactive)	–
OCCc1ccccc1	inactive	inactive	–	–
CN1CCN(c2ccc(Nc3ncc4cc(C#N)c(=O)n(C5CCCC5)c4n3)cc2)CC1	0.235 µM (active)	inactive	–	–
CC(C)c1cc(CNc2nc(Nc3cc(C4CC4)[nH]n3)cc(N3CCN(C)CC3)n2)on1	0.0231 µM (active)	1.58 µM (active)	–	3.98 µM (active)
CCc1cccc2c3c([nH]c12)[C@@](CC)(CC(=O)O)OCC3	14.8 µM (active)	inactive	-21.1% (inactive)	–
COc1cc2ncnc(Nc3cccc(Cl)c3F)c2cc1OC(=O)N1CCN(C)C[C@H]1C	7.31 µM (active)	inactive	–	–
C#C[C@]1(OC(C)=O)CC[C@H]2[C@@H]3CCC4=C[C@@H](OC(C)=O)CC[C@@H]4[C@H]3CC[C@@]21C	21.1 µM (active) and 14.6 µM (active)	20.6 µM (active)	–	–
CN(C)CCOC1=Cc2ccccc2Sc2ccc(Cl)cc21	15 µM (active)	20.6 µM (active)	–	–
COc1ccc2c(c1)CC[C@@H]1[C@@H]2CC[C@]2(C)[C@@H](NCCCCCCN3C(=O)C=CC3=O)CC[C@@H]12	5.25 µM (active)	inactive	–	–
Oc1ccc(Cl)cc1Cc1cc(Cl)ccc1O	11.9 µM (active)	5.17 µM (active)	–	–
C[C@@H]1COCCN1c1cc(-c2ccnn2C)c2ccnc(-c3ccn[nH]3)c2n1	0.0934 µM (active)	0.158 µM (active)	–	–
CC(=O)OCC(=O)[C@@]1(O)CCC2C3CCC4=CC(=O)CC[C@]4(C)C3[C@@H](O)C[C@@]21C (stereo partly drawn)	inactive	inactive	-1.87% (inactive)	–
Nc1cccc2c(N)cccc12	0.545 µM (active)	39.8 µM (active)	–	–

Structure (SMILES)	Potency [1]	Potency [2]	activity (max response) [3]	Potency [3]
O=C(NOCC(O)CO)c1ccc(F)c(F)c1Nc1ccc(I)cc1F (stereo not drawn)	0.148 µM (active)	inactive	–	–
Nc1nc(Nc2ccc3c(c2)CC[C@@H](N2CCCC2)CC3)nn1-c1cc2c(nn1)-c1ccccc1CCC2	0.417 µM (active)	10 µM (active)	–	–
Clc1cccc(C(c2ccc3nc[nH]c3c2)n2ccnc2)c1 (stereo not drawn)	inactive and 18.6 µM (active)	inactive	–	–
Cc1c[nH]c2nc(Nc3ccc(N4CCN(C)CC4)c(F)c3)nc(-c3cccc(CC#N)c3)c12	0.0059 µM (active)	2.51 µM (active)	–	2.24 µM (active)
COc1cc2c(NC3CCN(C)CC3)nc(N3CCCN(C)CC3)nc2cc1OCCCN(C)C	18.6 µM (active)	inactive	–	–
COc1cc(NS(C)(=O)=O)ccc1Nc1c2ccccc2nc2ccccc12	0.468 µM (active)	8.91 µM (active)	–	5.62 µM (active)
Cc1cc(C(=O)Nc2cc(Oc3ccc4nc(NC(=O)C5CC5)cn4n3)ccc2C)n(C)n1	14.8 µM (active)	22.4 µM (active)	–	–
COc1ccc2[nH]c(S(=O)Cc3ncc(C)c(OC)c3C)nc2c1 (stereo not drawn)	1.64 µM (active)	inactive	–	–
CCS(=O)(=O)N1CCC([C@@H](C)n2c(C)c(C(=O)NCc3c(OC)cc(C)[nH]c3=O)c3ccccc32)CC1	inactive	inactive	–	–
Cc1cccc(CC(=O)N2CCc3c2ccc(-c2cn(C)c4ncnc(N)c24)c3F)n1	2.06 µM (active)	inactive	–	–
CCCCCCCCCCCCCCCCOP(=O)([O-])OCC[N+](C)(C)C	21.1 µM (active)	23.1 µM (active)	–	–
CN1CCN(CCC(=O)N2c3ccccc3Sc3ccc(C(F)(F)F)cc32)CC1	23.7 µM (active)	23.1 µM (active)	–	–
NS(=O)(=O)c1ccc(NC(=S)N2CCN(C/C=C/c3ccccc3)CC2)cc1	14.8 µM (active)	inactive	–	–
O=C(N/N=C/c1ccc([N+](=O)[O-])o1)c1ccc(O)cc1	16.8 µM (active)	7.31 µM (active)	–	–
Nc1ncc(C(=O)NC2CN(C(=O)C3CC3)C2)c2ccc(-c3cccc(F)c3)nc12	7.42 µM (active)	inactive	–	–
